# Measured values published in article PMC11062922 (Nature Chemical Biology, 2023).
# Like-named read-outs stand apart in the source and are kept apart here.
# How the values were obtained:
# Parameters in all cases: species or system human, MV4-11 + K-562 + COLO205 + SK-N-BE2 + OVCAR-8
# CDK16 = settings: read-out: apparent Kd, compound concentrations: 100 nM and 1000 nM (sheet 'Samples'), n = 1
# CDK17 = settings: read-out: apparent Kd; compound concentrations: 100 nM and 1000 nM (sheet 'Samples'), CATDS: 5.2851487986603697E-2; n = 1
# CDK2 = settings: read-out: apparent Kd, compound concentrations: 100 nM and 1000 nM (sheet 'Samples'), n = 1
# CDK6 = settings: read-out: apparent Kd; compound concentrations: 100 nM and 1000 nM (sheet 'Samples'), CATDS: 5.8978881187618598E-2; n = 1
# CDK9 = settings: read-out: apparent Kd; compound concentrations: 100 nM and 1000 nM (sheet 'Samples'), CATDS: 7.0025924153680405E-2; n = 1
# CDKL5 = settings: read-out: apparent Kd, compound concentrations: 100 nM and 1000 nM (sheet 'Samples'), n = 1
# DYRK1A = settings: read-out: apparent Kd, compound concentrations: 100 nM and 1000 nM (sheet 'Samples'), n = 1
# GSK3A = settings: read-out: apparent Kd, n = 1
# GSK3B = settings: read-out: apparent Kd; compound concentrations: 100 nM and 1000 nM (sheet 'Samples'), CATDS: 0.45532128509290898; n = 1
# MAPK14 = settings: read-out: apparent Kd; compound concentrations: 100 nM and 1000 nM (sheet 'Samples'), CATDS: 5.6581371759273497E-2; n = 1
# MAPK7 = settings: read-out: apparent Kd; compound concentrations: 100 nM and 1000 nM (sheet 'Samples'), CATDS: 4.4821094432651497E-2; n = 1
# MAPK9 = settings: read-out: apparent Kd; compound concentrations: 100 nM and 1000 nM (sheet 'Samples'), CATDS: 4.6942214024324101E-2; n = 1
# MELK = settings: read-out: apparent Kd; compound concentrations: 100 nM and 1000 nM (sheet 'Samples'), CATDS: 4.5559662583992203E-2; n = 1
# NQO2 = settings: read-out: apparent Kd; compound concentrations: 100 nM and 1000 nM (sheet 'Samples'), CATDS: 5.78366102928662E-2; n = 1
# PRKD2 = settings: read-out: apparent Kd; compound concentrations: 100 nM and 1000 nM (sheet 'Samples'), CATDS: 5.0441088598544299E-2; n = 1
# TP53RK = settings: read-out: apparent Kd, compound concentrations: 100 nM and 1000 nM (sheet 'Samples'), n = 1
# CDC7 = settings: read-out: apparent Kd, compound concentrations: 100 nM and 1000 nM (sheet 'Samples'), n = 1
# CDC42 = settings: read-out: apparent Kd; compound concentrations:100 nM and 1000 nM (sheet 'Samples'); n = 1
# FLT3 = settings: read-out: apparent Kd; compound concentrations:100 nM and 1000 nM (sheet 'Samples'); n = 1
# LIMK2 = settings: read-out: apparent Kd; compound concentrations:100 nM and 1000 nM (sheet 'Samples'); n = 1
# NUAK1 = settings: read-out: apparent Kd; compound concentrations: 100 nM and 1000 nM (sheet 'Samples'), CATDS: 0.20890182477098199; n = 1
# NUAK2 = settings: read-out: apparent Kd; compound concentrations: 100 nM and 1000 nM (sheet 'Samples'), CATDS: 0.14838950263404099; n = 1
# STK3 = settings: read-out: apparent Kd; compound concentrations: 100 nM and 1000 nM (sheet 'Samples'), CATDS: 0.13207546439769999; n = 1
# STK4 = settings: read-out: apparent Kd; compound concentrations: 100 nM and 1000 nM (sheet 'Samples'), CATDS: 0.136772712102746; n = 1
# CLK1 = settings: read-out: apparent Kd, compound concentrations: 100 nM and 1000 nM (sheet 'Samples'), n = 1
# CLK4 = settings: read-out: apparent Kd, compound concentrations: 100 nM and 1000 nM (sheet 'Samples'), n = 1
# CSNK2A1;CSNK2A3 = settings: read-out: apparent Kd; compound concentrations: 100 nM and 1000 nM (sheet 'Samples'), CATDS: 0.31191577539645199; n = 1
# CSNK2A2 = settings: read-out: apparent Kd; compound concentrations: 100 nM and 1000 nM (sheet 'Samples'), CATDS: 0.34928398987599801; n = 1
# CSNK1A1 = settings: read-out: apparent Kd; compound concentrations: 100 nM and 1000 nM (sheet 'Samples'), CATDS: 0.113796385521925; n = 1
# CSNK1D = settings: read-out: apparent Kd; compound concentrations: 100 nM and 1000 nM (sheet 'Samples'), CATDS: 0.110842785331434; n = 1
# CSNK1E = settings: read-out: apparent Kd; compound concentrations: 100 nM and 1000 nM (sheet 'Samples'), CATDS: 9.8087772288550895E-2; n = 1
# ILK = settings: read-out: apparent Kd; compound concentrations: 100 nM and 1000 nM (sheet 'Samples'), CATDS: 8.2547383277030401E-2; n = 1
# NQO1 = settings: read-out: apparent Kd; compound concentrations: 100 nM and 1000 nM (sheet 'Samples'), CATDS: 9.0275127229000399E-2; n = 1
# RIOK2 = settings: read-out: apparent Kd; compound concentrations: 100 nM and 1000 nM (sheet 'Samples'), CATDS: 9.8590158992526697E-2; n = 1
smiles,measurement,setting,value
CCC(NN(C)C)=C1C(=O)Nc2ccc(C(C)=O)cc21 [BI00036838],potency estimated from few doses,CDK16; CATDS: 6.3187514520784194E-2,753 nM
same,potency estimated from few doses,CDK17,1210 nM
same,potency estimated from few doses,CDK2; CATDS: 4.7813901315705599E-2,1640 nM
same,potency estimated from few doses,CDK6,895 nM
same,potency estimated from few doses,CDK9,590 nM
same,potency estimated from few doses,CDKL5; CATDS: 0.107974532487744,233 nM
same,potency estimated from few doses,DYRK1A; CATDS: 7.1113198150105694E-2,569 nM
same,potency estimated from few doses,"GSK3A; compound concentrations: 100 nM and 1000 nM (sheet 'Samples'), CATDS: 0.31666625502072798",27.3 nM
same,potency estimated from few doses,GSK3B,15 nM
same,potency estimated from few doses,MAPK14,999 nM
same,potency estimated from few doses,MAPK7,2060 nM
same,potency estimated from few doses,MAPK9,1750 nM
same,potency estimated from few doses,MELK,1940 nM
same,potency estimated from few doses,NQO2,942 nM
same,potency estimated from few doses,PRKD2,1390 nM
same,potency estimated from few doses,TP53RK; CATDS: 4.9816696124222203E-2,1440 nM
NS(=O)(=O)c1cccc(-c2ccc3ncc(N4CCOCC4)nc3c2)c1 [GSK1535721A],potency estimated from few doses,CDC7; CATDS: 1,1940 nM
CC(=O)Nc1n[nH]c2ncc(-c3ccccc3)cc12 [SB-548492],potency estimated from few doses,CDC42,1850 nM
same,potency estimated from few doses,FLT3,1040 nM
same,potency estimated from few doses,GSK3A; compound concentrations:100 nM and 1000 nM (sheet 'Samples'),748 nM
same,potency estimated from few doses,LIMK2,1150 nM
CC(C)=Cc1cccc2c1/C(=N/Nc1ccc(S(N)(=O)=O)cc1)C(=O)N2 [GW396574X],potency estimated from few doses,CDK16; CATDS: 0.172165115049177,778 nM
same,potency estimated from few doses,CDK2; CATDS: 0.26435202316191703,366 nM
same,potency estimated from few doses,NUAK1,539 nM
same,potency estimated from few doses,NUAK2,1080 nM
same,potency estimated from few doses,STK3,1470 nM
same,potency estimated from few doses,STK4,1330 nM
O=C1N=C(N[C@@H]2C[C@H]2c2ccccc2)S/C1=C\c1ccc2ncccc2c1 [RO4915610-000],potency estimated from few doses,CDC7; CATDS: 9.1392533314382199E-2,1800 nM
same,potency estimated from few doses,CDKL5; CATDS: 0.100532719571443,1130 nM
same,potency estimated from few doses,CLK1; CATDS: 0.12211476464111,542 nM
same,potency estimated from few doses,CLK4; CATDS: 0.114770368167016,671 nM
same,potency estimated from few doses,CSNK2A1;CSNK2A3,61.5 nM
same,potency estimated from few doses,CSNK2A2,51.1 nM
same,potency estimated from few doses,DYRK1A; CATDS: 0.194548178255603,154 nM
CCc1c(C)nc2sc3c(N)ncnc3c2c1C [RO4493944-000],potency estimated from few doses,CDC7; CATDS: 8.1877579079801296E-2,1870 nM
same,potency estimated from few doses,CLK1; CATDS: 0.173131615518303,453 nM
same,potency estimated from few doses,CLK4; CATDS: 0.128777290310437,724 nM
same,potency estimated from few doses,CSNK1A1,903 nM
same,potency estimated from few doses,CSNK1D,949 nM
same,potency estimated from few doses,CSNK1E,1220 nM
same,potency estimated from few doses,ILK,1830 nM
same,potency estimated from few doses,NQO1,1460 nM
same,potency estimated from few doses,RIOK2,1200 nM
same,potency estimated from few doses,TP53RK; CATDS: 7.7480450425825395E-2,2190 nM
